Most compounds without a hit are left out; they make up all but 3.5% or so of the library.
JMJD2E inh = JMJD2E (human) inhibition | B2RXH2 | Potency, µM (titrated, usually from 57.1 µM), for inactives: top-dose activity change, negative = inhibition, most hits filed as inhibitors | JMJD2E catalytic domain, FDH-coupled NADH fluorescence (FDH is formaldehyde dehydrogenase) | actives 1.6% (n = 230,000); active = well fitted inhibition curve with a large enough effect, not every such curve was filed as active; inconclusive = small, poorly fitted or top-dose-only effect, or another doubt; inactive = no such curve, though single readings can be large or run the other way;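 note: 0% = wells with enzyme and -100% = buffer wells without enzyme; nearly all actives have a fitted effect of over 50% in size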
Target sequence (B2RXH2 1-337 limits assumed): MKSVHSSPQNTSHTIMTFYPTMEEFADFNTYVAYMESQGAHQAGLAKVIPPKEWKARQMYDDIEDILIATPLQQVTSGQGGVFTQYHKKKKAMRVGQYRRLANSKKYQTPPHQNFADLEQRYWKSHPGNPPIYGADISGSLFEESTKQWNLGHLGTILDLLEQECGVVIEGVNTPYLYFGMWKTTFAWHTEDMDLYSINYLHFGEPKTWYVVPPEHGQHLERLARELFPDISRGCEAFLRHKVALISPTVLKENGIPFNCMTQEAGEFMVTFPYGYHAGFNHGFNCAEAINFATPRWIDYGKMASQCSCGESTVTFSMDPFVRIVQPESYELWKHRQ
TRb SRC2 PPI = inhibitors of human thyroid hormone receptor beta-SRC2 interaction. TRbeta-SRC2 peptide binding, fluorescence polarization; receptor liganded with 1 µM T3. Potency, µM (series often up to 106 µM), for inactives: at the highest dose activity change, negative = inhibition, usual class: inhibitors. actives 0.065% (n = 280,000). AID 1469;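 note: plate controls were bound peptide for no effect and peptide without receptor for full effect; nearly all actives have a fitted effect of over 50% in size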
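Human TRb ligand-binding domain (0.6 uM) is mixed with 20 nM Texas Red SRC2 peptide and 1 uM T3; after compound addition and 5 hr at ambient temperature, polarization is measured and normalized to unbound and bound controls.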
TexasRed fluor = alters Texas Red total fluorescence, flagging assay interference | AID 1479 | actives 0.29% (n = 280,000) | Potency, µM (series often up to 106 µM), inactives show at the top dose fluorescence change, negative = quenching | TRb/SRC2 Texas Red total fluorescence interference; active = well fitted curve in either direction with a large enough effect; inconclusive = small, poorly fitted or top-dose-only effect
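Flags fluorescent or light-absorbing compounds by total fluorescence, S + 2P, at 555 nm excitation and 632 nm emission. Mixture: 20 nM Texas Red SRC2 peptide, 0.6 uM human TRb LBD, 1 uM T3, 5% DMSO; compound exposure 5 h at ambient temperature.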
Tau fluor cs = counter-screen for tau fibril formation inhibitors. tau K18 P301L Alexa594 fluorescence, heparin fibrillization. Potency, µM (top dose mostly 57.7 µM), without a hit: at the top dose activity change, negative = decrease. actives 0.93% (n = 280,000). AID 1463; note: nearly all actives have a fitted effect of over 55% in size
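Human tau K18 P301L (15 uM unlabeled, 0.24 uM Alexa 594-labeled) in 100 mM sodium acetate pH 7 with 20 uM heparin, 6 hr at 37 C. ThT 30 uM added, 1 hr ambient; Alexa 594 FP and total fluorescence read at 555/632 nm.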
Tau ThT inhib = inhibitors of human tau fibril formation, thioflavin T binding. P10636. recombinant tau K18 P301L, heparin-induced fibrillization, ThT fluorescence. Potency, µM (titrated, usually from 57.4 µM), for inactives: at the highest dose activity, negative = inhibition, most hits filed as inhibitors. actives 2.1% (n = 270,000); note: nearly all actives have a fitted effect of over 55% in size
Target sequence (P10636 561-689 P618L limits assumed): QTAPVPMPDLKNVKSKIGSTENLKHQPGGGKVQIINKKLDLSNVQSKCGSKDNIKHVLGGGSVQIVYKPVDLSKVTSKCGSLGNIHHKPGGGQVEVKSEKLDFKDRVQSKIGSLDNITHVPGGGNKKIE
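In this qHTS, human K18 P301L tau is incubated with compound and heparin for 6 hr at 37 C, and Thioflavin T fluorescence then reports fibril load.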
Tau FP inhib = blocks human tau fibril formation measured by polarization | K18 P301L tau heparin fibrillization, Alexa594 FP, 6 h | actives 0.39% (n = 280,000) | P10636 | Potency, µM (doses to about 57.7 µM), for inactives: at the top dose activity, negative = inhibition, hits mostly inhibitors; note: nearly all actives have a fitted effect of over 55% in size
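Heparin (20 uM) drove fibril formation of recombinant tau K18 P301L, 15 uM unlabeled with 0.24 uM Alexa 594 label, for 6 hr at 37 C in 100 mM sodium acetate pH 7. Fluorescence polarization (555/632 nm) read 1 hr after 30 uM ThT.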
Starred values were filed as active, the others as inactive; [ ] = another dose, or the depositor's remark. Unless noted, calls come from the whole dose curve; as a rule, active = well fitted curve in the direction sought with a large enough effect; inconclusive = small, poorly fitted or top-dose-only effect, or another doubt; inactive = no such curve, though single readings can be large; an effect the other way counts as inactive or inconclusive. Unless noted, % is set by controls: 0 for no effect and ±100 for the full control effect; potency is the fitted concentration of half-maximal effect.

For CCCSC1=C(C#N)C(c2cccs2)C(C(=O)Nc2ccccc2)=C(C)N1 (stereo unspecified) the results were JMJD2E inh -2%, TRb SRC2 PPI -4%, TexasRed fluor 1%, Tau fluor cs 3%, Tau ThT inhib 9% and Tau FP inhib 0%.
`CC(=O)c1ccc(N=Nc2ccc(N)cc2)cc1` gave JMJD2E inh -3%, TRb SRC2 PPI -2%, TexasRed fluor -4%, Tau fluor cs inconclusive, Tau ThT inhib 0.56µM* and Tau FP inhib -5%.
Screening COc1cc(-c2nnn(CC(=O)Nc3ccc(OC(F)(F)F)cc3)n2)cc(OC)c1OC returned TRb SRC2 PPI 3%, TexasRed fluor 3%, Tau fluor cs inconclusive, Tau ThT inhib -3% and Tau FP inhib 18µM*.
`O=C(O)CN(CC(=O)O)Cc1cc2c(-c3ccccc3C(=O)O)c3cc(CN(CC(=O)O)CC(=O)O)c(=O)cc-3oc2cc1O` gave JMJD2E inh 4µM*, TRb SRC2 PPI 6.3µM*, TexasRed fluor 40µM*[fluorescent], Tau fluor cs -7%, Tau ThT inhib inconclusive and Tau FP inhib 22µM*.
For Cc1ccc(CNC(=O)Cn2cc(S(=O)(=O)Cc3cccc(Cl)c3)c3ccccc32)cc1 the results were TRb SRC2 PPI 6%, TexasRed fluor 3%, Tau fluor cs -21%, Tau ThT inhib 4% and Tau FP inhib -10%.
`COc1ccc(NC(=O)CCC(=O)N/N=C/c2cn(C)nc2C)cc1` gave JMJD2E inh 2%, TRb SRC2 PPI -3%, TexasRed fluor 1%, Tau fluor cs -18% and Tau FP inhib -4%.
`Cc1sc2cc3c(c(C(=O)c4ccccc4)[n+]2c1C)-c1cccc2cccc-3c12` gave JMJD2E inh inconclusive, TRb SRC2 PPI -4%, TexasRed fluor 0%, Tau fluor cs -10%, Tau ThT inhib inconclusive and Tau FP inhib 1%.
CCOC(=O)/C=C(\C)Sc1cc(=O)oc2ccccc12 was read as JMJD2E inh -3%, TRb SRC2 PPI 7%, TexasRed fluor 4%, Tau fluor cs -14%, Tau ThT inhib inconclusive and Tau FP inhib -15%.
Screening Cc1ccc(CNc2ncnc3onc(-c4ccc(F)cc4)c23)cc1 returned TRb SRC2 PPI -19%, TexasRed fluor 0.089µM*[quencher], Tau fluor cs -13%, Tau ThT inhib 2% and Tau FP inhib -3%.
Screening CCCCCCNC(=O)Nc1ccc(S(=O)(=O)Nc2ccc(CCNC[C@H](O)COc3ccc(O)cc3)cc2)cc1 returned JMJD2E inh inconclusive, TRb SRC2 PPI -2%, TexasRed fluor -18%, Tau fluor cs 13µM*[quencher], Tau ThT inhib inconclusive and Tau FP inhib inconclusive.
`CCOC(=O)c1cnc2c(N=Nc3cccc(Cl)c3)c(N)nn2c1N` gave JMJD2E inh -1%, TRb SRC2 PPI 3%, TexasRed fluor -1%, Tau fluor cs -13%, Tau ThT inhib 2.5µM* and Tau FP inhib -3%.
For CC(=O)Nc1ccc(Nc2nc(C)c([N+](=O)[O-])c(Nc3ccc(NC(C)=O)cc3)n2)cc1 the results were JMJD2E inh 2%, TRb SRC2 PPI 2%, TexasRed fluor -3%, Tau fluor cs -21%, Tau ThT inhib 13µM* and Tau FP inhib inconclusive.
COc1cccc(=O)c2c(C)n(-c3cc(C)cc(C)c3)c(C)c12 was read as JMJD2E inh 1%, TRb SRC2 PPI 4%, TexasRed fluor -7%, Tau fluor cs -15%, Tau ThT inhib 28µM* and Tau FP inhib inconclusive.
Screening NC(=O)N/N=C/c1cn(-c2ccccc2)nc1-c1cccs1 returned JMJD2E inh -23%, TRb SRC2 PPI 6%, TexasRed fluor -2%, Tau fluor cs -25%, Tau ThT inhib 16% and Tau FP inhib -12%.
Screening COc1ccc(CNC(=O)c2c(O)c3cccc4c3n(c2=O)CCC4)cc1OC returned JMJD2E inh 20%, TRb SRC2 PPI -5%, TexasRed fluor -4%, Tau fluor cs 6%, Tau ThT inhib 13% and Tau FP inhib 13%.
Cc1ccc(CNS(=O)(=O)c2ccc3[nH]c4c(c3c2)CCCCC4)cc1 was read as TRb SRC2 PPI -3%, TexasRed fluor -4%, Tau fluor cs inconclusive, Tau ThT inhib 3% and Tau FP inhib inconclusive.
For FC(F)(F)c1ccc(Cl)c(N/N=C/c2ccc(N3CCOCC3)s2)c1 the results were JMJD2E inh inconclusive, TRb SRC2 PPI 2%[53 µM], TexasRed fluor -1%[53 µM], Tau fluor cs 13µM*[quencher], Tau ThT inhib inconclusive and Tau FP inhib 11%.
Screening CCOC(=O)N1CCN(C(=S)NC(=O)c2ccc(F)cc2)CC1 returned JMJD2E inh 0%, TRb SRC2 PPI -3%, TexasRed fluor -2%, Tau fluor cs 4%, Tau ThT inhib -3% and Tau FP inhib -2%.
For O=S(=O)(Nc1ccc(O)c(Sc2nc3ccccc3s2)c1)c1cc(Cl)ccc1Cl the results were TRb SRC2 PPI 0%, TexasRed fluor -4%, Tau fluor cs 10µM*[quencher], Tau ThT inhib inconclusive and Tau FP inhib inconclusive.
For CCN1c2cc(C)ccc2-n2cccc2C12CCN(C(=O)Nc1cc(OC)c(OC)c(OC)c1)CC2 the results were TRb SRC2 PPI 13%, TexasRed fluor 0%, Tau fluor cs -26%, Tau ThT inhib -10% and Tau FP inhib inconclusive.
CCOc1ccc(Nc2nc(N)c([N+](=O)[O-])c(NCc3ccccc3)n2)cc1 was read as JMJD2E inh 12%, TRb SRC2 PPI 0%, TexasRed fluor 0%, Tau fluor cs 14µM*[quencher], Tau ThT inhib inconclusive and Tau FP inhib 14%.
For CCOC(=O)c1ccc(N/C=C/C(=O)C(C)(C)C)cc1 the results were JMJD2E inh 0%, TRb SRC2 PPI 2%, TexasRed fluor 0%, Tau fluor cs -7%, Tau ThT inhib inconclusive and Tau FP inhib 6%.
`CCOc1ccccc1CNC(=O)c1nn(C)c2c1CS(=O)(=O)c1ccccc1-2` gave TRb SRC2 PPI -25%, TexasRed fluor 0.11µM*[quencher], Tau fluor cs -12%, Tau ThT inhib -12% and Tau FP inhib -4%.
CCNc1sc(C(=O)c2cccs2)c(N)c1-c1nc2ccccc2s1 was read as JMJD2E inh -5%, TRb SRC2 PPI -2%, TexasRed fluor -2%, Tau fluor cs inconclusive, Tau ThT inhib 8.9µM* and Tau FP inhib -4%.
For O=C(O)CCN1C(=O)/C(=C/c2ccc(-c3nc4ccccc4s3)o2)SC1=S the results were JMJD2E inh -12%, TRb SRC2 PPI -10%, TexasRed fluor -3%, Tau fluor cs -25%, Tau ThT inhib 1.3µM* and Tau FP inhib -5%.

Bioassay records as filed in PubChem.
